Experimental data taken from PubChem BioAssay (NCATS).
Inconclusive results are not listed. Activity calls are given as the source filed them. The call rests on the fitted dose curve; in most records, active means well fitted cell-killing curve with a large enough effect; inconclusive means small, poorly fitted or top-dose-only effect, or effect the other way; inactive means flat fitted curve, though single readings scatter.

Assays:
Assay in all cases: Primary qHTS to identify gynecologic anti-cancer compounds using libraries of approved drugs and bioactive compounds (AID 1345084); further: nearly all actives have a fitted effect of over 55% in size
Conditions in all cases: Gynecologic cancer cell panel viability, ATPlite luminescence, 48 h; series mostly up to 57.5 µM
PA-1 = tested on: PA-1
Method in brief: (§1)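 Cytotoxicity screen measuring ATP content by luciferase luminescence. Each compound is applied at five concentrations for 48 h at 37 C with 5% CO2.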

Tov-21-G = tested on: Tov-21-G
Method in brief: as §1

Tov112D = tested on: Tov112D
Method in brief: as §1

Measured: Potency

CCCCCCCCC(=O)N[C@H](CN1CCCC1)[C@H](O)c1ccc2c(c1)OCCO2
inactive: all assays above

O=S(=O)(Cc1ccccc1)Nc1ccc(-c2ccc3c(cnn3-c3ccc(F)cc3)c2)c(C(F)(F)F)c1
inactive: all assays above

CC(C)c1noc(C2CCN(c3ncnc(Nc4ccc(S(C)(=O)=O)cc4F)c3[N+](=O)[O-])CC2)n1
inactive: all assays above

C=C1CC[C@@H]2[C@](C)(CO)[C@H](O)CC[C@@]2(C)[C@@H]1C/C=C1/C(=O)OCC1OC(=O)/C(=C/CO)C(O)C[C@@H]1C(=C)CC[C@@H]2[C@](C)(CO)[C@H](O)CC[C@]21C (stereo partly drawn)
inactive: all assays above

CC(C)c1ccccc1OC(=O)NCCc1ccc2ccccc2c1
inactive: all assays above

CCCCC1CCC(c2nc(-c3ccncc3)no2)CC1 (stereo not drawn)
inactive: all assays above

O=C(c1ccc(F)cc1)N1CCCC(c2nc(-c3ccc(F)cc3)no2)C1 (stereo not drawn)
inactive: all assays above

O=C(N[C@H]1CCC[C@H](CO)C1)C1CCN(c2nc3cc(Cl)c(-c4ccc(Cl)cc4)cc3o2)CC1
inactive: all assays above

C=CC(C)(O)CC[C@@H]1[C@@]2(C)CCCC(C)(C)C2CC[C@@]1(C)O (stereo partly drawn)
inactive: all assays above

CC(=O)OC1CCC2(C)C(CCC3(C)C2CC=C2C4C(C)C(C)CCC4(C)CCC23C)C1(C)C(=O)O (stereo not drawn)
inactive: all assays above

Cc1ccc(S(=O)(=O)NCc2ccc(C(=O)NCCN(Cc3ccccc3)C(C)C)cc2)cc1
inactive: all assays above

CC1=CC2/C=C(\C)CCC(O)C(=O)C(O)CC(=O)C23C(=O)NC(CC(C)C)C3C1C (stereo not drawn)
inactive: all assays above

O=C(NS(=O)(=O)c1ccc(Br)s1)c1ccc(Cl)cc1Cl
inactive: all assays above

CC(=O)OC1C(OC(=O)c2ccccc2)C2C(=C(C)CCC2(C)C)C23CCC(C)(C2)C(=O)CC13 (stereo not drawn)
inactive: all assays above

Cc1cc(F)ccc1[C@H]1C[C@@H](N2CCN3C(=O)CC[C@H]3C2)CCN1C(=O)N(C)[C@H](C)c1cc(C(F)(F)F)cc(C(F)(F)F)c1
inactive: all assays above

NC(N)=N/N=C/c1ccccc1Cl
inactive: all assays above

C[C@H](Nc1cc2c(-c3ccc4c(c3)OCO4)noc2cn1)c1ccccc1
inactive: all assays above

CC(C)(O)C(=O)N1CCN(c2ccc(C(F)(F)F)c(C3=C(c4c[nH]c5ccccc45)C(=O)NC3=O)c2)CC1
inactive: all assays above

O=C(Nc1cccnc1)c1cc(-c2ccnc(F)c2)ccc1OCc1ccccc1
inactive: all assays above

CN1CC2CN(c3ccc4oc5ccccc5c(=O)c4c3)CC2C1 (stereo not drawn)
inactive: all assays above

CC(C)(C)Oc1ccc(OCC2Cc3ccccc3CN2C(=O)c2cccc3ccccc23)cc1 (stereo not drawn)
inactive: all assays above

O=C(COc1ccc(C(=O)c2ccccc2)cc1)NC1CCN(Cc2ccccc2)CC1
inactive: all assays above

Fc1ccc(-c2cncc(CN3CCN(c4cccc5c4OCCO5)CC3)c2)cc1
inactive: all assays above

C/C(=C\CCC(C)C1=CCC2(C)OC3=C(CC12)C(=O)C(O)CC3)CO (stereo not drawn)
inactive: all assays above

CC(C)(O)c1ccc2c(c1)ncn2-c1cccc(-c2ccccc2C#N)c1
inactive: all assays above

C=C1CC[C@@H]2[C@](C)(CO)[C@H](O)CC[C@@]2(C)[C@@H]1CC(O)C1=CCOC1=O (stereo partly drawn)
inactive: all assays above
